{
  "source": "paper PMC4336329",
  "about": "(PLoS ONE, 2015)",
  "note": "The campaign covered roughly 310,000 compounds. About 14,000 (4.5%) showed an effect of 50% or more. The effect is printed as a negative number. This excerpt belongs to a sample that is enriched for strong results.",
  "data": [
    {"molecular_target": "human ether-à-go-go-related gene (hERG) potassium channel (human, UniProt Q12809)", "sequence (Q12809 whole entry, looked up)": "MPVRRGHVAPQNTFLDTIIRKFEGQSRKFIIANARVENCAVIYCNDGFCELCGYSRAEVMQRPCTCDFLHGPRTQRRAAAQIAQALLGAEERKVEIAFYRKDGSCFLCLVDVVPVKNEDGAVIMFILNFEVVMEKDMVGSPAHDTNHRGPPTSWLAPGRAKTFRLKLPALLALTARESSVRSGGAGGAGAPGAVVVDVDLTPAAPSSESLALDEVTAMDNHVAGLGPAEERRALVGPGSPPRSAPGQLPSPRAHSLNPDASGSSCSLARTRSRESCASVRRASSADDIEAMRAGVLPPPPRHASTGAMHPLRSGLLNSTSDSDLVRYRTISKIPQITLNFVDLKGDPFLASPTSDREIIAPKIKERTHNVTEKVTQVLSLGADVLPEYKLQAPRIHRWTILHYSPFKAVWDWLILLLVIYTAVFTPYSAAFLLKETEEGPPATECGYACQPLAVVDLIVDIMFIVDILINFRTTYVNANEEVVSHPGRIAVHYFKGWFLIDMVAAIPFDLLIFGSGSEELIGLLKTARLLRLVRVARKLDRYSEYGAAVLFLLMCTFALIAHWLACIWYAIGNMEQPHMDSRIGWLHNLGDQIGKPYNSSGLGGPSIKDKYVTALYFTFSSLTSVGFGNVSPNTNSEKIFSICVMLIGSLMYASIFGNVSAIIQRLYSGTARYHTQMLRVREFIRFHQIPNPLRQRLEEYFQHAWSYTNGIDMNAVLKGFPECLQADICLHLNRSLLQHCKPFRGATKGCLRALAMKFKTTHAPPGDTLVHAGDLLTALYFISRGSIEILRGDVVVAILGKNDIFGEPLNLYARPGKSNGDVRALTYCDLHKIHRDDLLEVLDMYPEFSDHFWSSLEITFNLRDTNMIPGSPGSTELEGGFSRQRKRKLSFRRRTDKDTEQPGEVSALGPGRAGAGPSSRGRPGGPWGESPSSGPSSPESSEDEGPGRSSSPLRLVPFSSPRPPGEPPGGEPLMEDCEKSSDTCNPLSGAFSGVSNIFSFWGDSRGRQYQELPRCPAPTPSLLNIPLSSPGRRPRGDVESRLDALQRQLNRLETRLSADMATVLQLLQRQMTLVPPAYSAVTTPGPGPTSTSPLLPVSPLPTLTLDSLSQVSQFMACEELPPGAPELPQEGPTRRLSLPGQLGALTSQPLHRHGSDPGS", "assay": "primary screen, population patch clamp on CHO cells stably expressing hERG; higher = less effect of the substance", "units": {"hERG current change (%, negative = inhibition) at 10uM": "%"}, "values": [
      {"compound": "COC(=O)CCCC1=CC2=C(c3ccccc3)C(=O)C(C)(OC(=O)C3CCCC3)C(=O)C2=CN1Cc1ccco1", "note": "(stereo not shown);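 further: peak tail current of the secondary pulse compared with the same well before compound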", "hERG current change (%, negative = inhibition) at 10uM": -56.8},
      {"compound": "COc1cc(/C=C(/NC(=O)c2ccccc2)C(=O)N2CCN(C)CC2)c([N+](=O)[O-])cc1OC", "hERG current change (%, negative = inhibition) at 10uM": 9.52},
      {"compound": "O=C(Nc1cc(S(=O)(=O)N2CCOCC2)ccc1N1CCOCC1)c1ccc(S(=O)(=O)N2CCCCC2)cc1", "hERG current change (%, negative = inhibition) at 10uM": -1.72},
      {"compound": "CCCN1CCN(CCCNC(=O)c2cc3c(s2)-c2c(C)cccc2OC3)CC1", "hERG current change (%, negative = inhibition) at 10uM": -85.2},
      {"compound": "COc1ccccc1CNC(=O)C1=C(C)C(=O)OC12CCC(C)CC2", "note": "(stereo not shown)", "hERG current change (%, negative = inhibition) at 10uM": -2.21},
      {"compound": "O=C(NCCCN1CCOCC1)c1ccc(-n2nc(C(F)(F)F)cc2-c2cccs2)cc1", "hERG current change (%, negative = inhibition) at 10uM": -80.4},
      {"compound": "CS(=O)(=O)N1CCN(C2CCN(Cc3ccccc3)CC2)CC1", "hERG current change (%, negative = inhibition) at 10uM": -1.48},
      {"compound": "COc1ccc(/C=C/CN2CCCC(CCC(=O)NCc3ccc(F)c(F)c3)C2)cc1", "note": "(stereo not shown)", "hERG current change (%, negative = inhibition) at 10uM": -72.8},
      {"compound": "Cc1ccccc1C(=O)Nc1ccnn1C1CCN(Cc2cnn(C(C)C)c2)CC1", "hERG current change (%, negative = inhibition) at 10uM": -72.3},
      {"compound": "O=C(NCCC1=CCCCC1)C1CCN(Cc2cnn(-c3ccccc3)c2-n2cccc2)CC1", "hERG current change (%, negative = inhibition) at 10uM": -51.8},
      {"compound": "CCN(C(=O)COC(=O)c1cccnc1Nc1ccccc1F)C1CCS(=O)(=O)C1", "note": "(stereo not shown)", "hERG current change (%, negative = inhibition) at 10uM": -9.99},
      {"compound": "COc1ccc(Cl)cc1NC(=O)CN(C)C(=O)CCNC(=O)c1ccccc1OC", "hERG current change (%, negative = inhibition) at 10uM": -9.08},
      {"compound": "Cc1cc(Cl)ccc1OCc1cn2cccnc2n1", "hERG current change (%, negative = inhibition) at 10uM": -17.5},
      {"compound": "Cc1ccc(C(=O)c2cn[nH]c2-c2ccccc2O)cc1", "hERG current change (%, negative = inhibition) at 10uM": 14.4},
      {"compound": "CC(Sc1nncn1C)C(=O)Nc1ccccc1-c1ccccc1", "note": "(stereo not shown)", "hERG current change (%, negative = inhibition) at 10uM": 8.27},
      {"compound": "Cc1nn(C)c(C)c1CNC(=O)Nc1cccc(Cl)c1", "hERG current change (%, negative = inhibition) at 10uM": 6.93},
      {"compound": "COc1ccccc1/C=C1/C(=O)ON=C1C", "hERG current change (%, negative = inhibition) at 10uM": 12.5},
      {"compound": "COc1c(C)cc(C(=O)C2CCCN(S(=O)(=O)N(C)C)C2)cc1C", "note": "(stereo not shown)", "hERG current change (%, negative = inhibition) at 10uM": -66.5},
      {"compound": "COCCNC(=O)c1cc(-c2ccc(OC)c(OC)c2)on1", "hERG current change (%, negative = inhibition) at 10uM": -1.95},
      {"compound": "COc1ccccc1-c1coc2c(CN3CCCCC3C)c(O)ccc2c1=O", "note": "(stereo not shown)", "hERG current change (%, negative = inhibition) at 10uM": 6.44},
      {"compound": "O=C(Nc1nc2ccccc2n1Cc1ccccc1)c1ccco1", "hERG current change (%, negative = inhibition) at 10uM": 20.2},
      {"compound": "CCOC(=O)N1CCN(C(=O)c2cn(C)c3ccc(S(=O)(=O)N(C)C4CCCCC4)cc3c2=O)CC1", "hERG current change (%, negative = inhibition) at 10uM": -29.4},
      {"compound": "COc1ccc2c(c1)O[C@@]1(CCCC[C@@H]1C)CC2=O", "hERG current change (%, negative = inhibition) at 10uM": -1.09},
      {"compound": "CCCCCCC1CC(C)(/C(C)=N/NC(N)=O)OC1=O", "note": "(stereo not shown)", "hERG current change (%, negative = inhibition) at 10uM": -50.1},
      {"compound": "CCOCCCn1c(=N)c(C(N)=S)cc2c(=O)n3cccc(C)c3nc21", "hERG current change (%, negative = inhibition) at 10uM": -82.6},
      {"compound": "CCOc1ccc(C(=O)O/N=C(\\N)c2ccc([N+](=O)[O-])cc2)cc1OCC", "hERG current change (%, negative = inhibition) at 10uM": -6.93},
      {"compound": "O=C(c1ccccc1)N1CCC(c2nc(-c3ccc(S(=O)(=O)N4CCOCC4)cc3)no2)CC1", "hERG current change (%, negative = inhibition) at 10uM": -60.8},
      {"compound": "C=CCN(c1nc(C)cc(OC)n1)S(=O)(=O)c1ccccc1", "hERG current change (%, negative = inhibition) at 10uM": -2.09},
      {"compound": "O=C(CN1C(=O)C2CC=CCC2C1=O)NCC1COc2ccccc2O1", "note": "(stereo not shown)", "hERG current change (%, negative = inhibition) at 10uM": 1.42},
      {"compound": "CN1CCN(c2ccc([N+](=O)[O-])cc2C(=O)N2CCCCC2)CC1", "hERG current change (%, negative = inhibition) at 10uM": -7.66},
      {"compound": "O=C1c2cccc3c(N4CCCCC4)ccc(c23)C(=O)N1c1cccc(O)c1", "hERG current change (%, negative = inhibition) at 10uM": 32.6},
      {"compound": "CCn1c(SCC(=O)N2CCc3ccccc32)nnc1-c1ccncc1", "hERG current change (%, negative = inhibition) at 10uM": -7.04},
      {"compound": "CCOCc1nnc(NC(=O)C2CC(=O)N(CCc3ccc(F)cc3)C2)s1", "note": "(stereo not shown)", "hERG current change (%, negative = inhibition) at 10uM": 5.97},
      {"compound": "Nc1nnnn1/N=C\\c1ccc(Cl)c([N+](=O)[O-])c1", "hERG current change (%, negative = inhibition) at 10uM": 3.26},
      {"compound": "Cc1cc(C#N)c(C)n1-c1cc(S(=O)(=O)N2CCOCC2)ccc1N1CCCC1", "hERG current change (%, negative = inhibition) at 10uM": -14.3},
      {"compound": "Cn1c(SCC(=O)c2ccccc2)nnc1-c1ccncc1", "hERG current change (%, negative = inhibition) at 10uM": -0.277},
      {"compound": "O=C(O)C(=O)O.c1ccc(OCCCN2CCCC2)cc1", "hERG current change (%, negative = inhibition) at 10uM": -7.18},
      {"compound": "O=C1c2ccccc2NC(c2ccccc2)N1Cc1ccccc1", "note": "(stereo not shown)", "hERG current change (%, negative = inhibition) at 10uM": -35.2},
      {"compound": "CCN1C(=S)N[C@@H](c2ccccc2)C(C(=O)OC)=C1C", "hERG current change (%, negative = inhibition) at 10uM": 14.8},
      {"compound": "CN1CCN(CCCNC(=O)CCC(=O)N2CCOc3ccccc32)CC1", "hERG current change (%, negative = inhibition) at 10uM": 5.46},
      {"compound": "CC(C)N1CCc2c(sc(NC(=O)CCS(=O)(=O)c3ccccc3)c2C(N)=O)C1.Cl", "hERG current change (%, negative = inhibition) at 10uM": -26},
      {"compound": "Cc1cccc(C(=O)Oc2ccc(/C=N/NC(=O)c3ccc(O)cc3)cc2)c1", "hERG current change (%, negative = inhibition) at 10uM": 28.6},
      {"compound": "O=C(CSc1nc(=O)n(CCCN2CCOCC2)c2c1CCCC2)Nc1ccc(F)cc1F", "hERG current change (%, negative = inhibition) at 10uM": -22.6},
      {"compound": "Cl.c1ccc2c(NCC3CCCO3)nc(N3CCOCC3)nc2c1", "note": "(stereo not shown)", "hERG current change (%, negative = inhibition) at 10uM": -49.5},
      {"compound": "Cc1cccc(NC(=O)CN2CCN(C(=O)C3CCN(C(=O)/C=C/c4ccccc4)CC3)CC2)c1C", "hERG current change (%, negative = inhibition) at 10uM": -73.9},
      {"compound": "Clc1ccc(SCCOCCN2CCCCC2)cc1.O=C(O)C(=O)O", "hERG current change (%, negative = inhibition) at 10uM": -82}
    ]}
  ]
}
